Measurements as given in PubChem BioAssay (NCATS).
Inconclusive results are not listed. Where a call stands in place of a potency, no number is given. A number with no mark means an inactive call. Calls of active or inactive are those of the source. Calls follow the shape of the dose curve; as a rule, active = well fitted curve in the direction sought with a large enough effect; inconclusive = small, poorly fitted or top-dose-only effect, or another doubt; inactive = no such curve, though single readings can be large; an effect the other way counts as inactive or inconclusive.

Assays:
[1] = molecular target: Rap guanine nucleotide exchange factor 3 (Homo sapiens) (UniProt O95398); experiment: Confirmatory qHTS for agonist of cAMP-regulated guanine nucleotide exchange factor 3 (EPAC1) (AID 1645881); also: nearly all actives have a fitted effect of over 75% in size; also: potency is read from the fitted curve at half-maximal effect;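 as to activation: EPAC1 catalysed release of BODIPY-GDP from Rap1B seen as fluorescence loss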
[2] = molecular target: Rap guanine nucleotide exchange factor 4 (Homo sapiens) (UniProt Q8WZA2); experiment: Confirmatory qHTS for agonist of cAMP-regulated guanine nucleotide exchange factor 4 (EPAC2) (AID 1645884);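 also: nucleotide exchange releases bodipy-GDP from Rap1 and this lowers its fluorescence; nearly all actives have a fitted effect of over 65% in size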; also: potency is read from the fitted curve at half-maximal effect
[3] = molecular target: Rap guanine nucleotide exchange factor 3 (Homo sapiens) (UniProt O95398); experiment: Counterscreen qHTS for antagonist of cAMP-regulated guanine nucleotide exchange factor 3 (EPAC1) (AID 1645888);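 also: fluorescence loss as bound BODIPY-GDP is released from Rap1B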
How it was run: (§1)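 Rap1B-BODIPY-GDP 250 nM + GDP 50 uM; cpds 7-pt, final 9.74 nM–152 uM (activator mode) or from 7.32 nM upwards (inhibitor mode); RT; FI 480/540 nm at 5 and 30 min, then ± cAMP, reread.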

[4] = molecular target: Rap guanine nucleotide exchange factor 3 (Homo sapiens) (UniProt O95398); experiment: Counterscreen qHTS for agonist of cAMP-regulated guanine nucleotide exchange factor 3 (EPAC1) (AID 1645889); also: nearly all actives have a fitted effect of over 40% in size; also: potency is read from the fitted curve at half-maximal effect
How it was run: as §1

Rap guanine nucleotide exchange factor 3 (Homo sapiens), sequence (O95398 whole entry, looked up): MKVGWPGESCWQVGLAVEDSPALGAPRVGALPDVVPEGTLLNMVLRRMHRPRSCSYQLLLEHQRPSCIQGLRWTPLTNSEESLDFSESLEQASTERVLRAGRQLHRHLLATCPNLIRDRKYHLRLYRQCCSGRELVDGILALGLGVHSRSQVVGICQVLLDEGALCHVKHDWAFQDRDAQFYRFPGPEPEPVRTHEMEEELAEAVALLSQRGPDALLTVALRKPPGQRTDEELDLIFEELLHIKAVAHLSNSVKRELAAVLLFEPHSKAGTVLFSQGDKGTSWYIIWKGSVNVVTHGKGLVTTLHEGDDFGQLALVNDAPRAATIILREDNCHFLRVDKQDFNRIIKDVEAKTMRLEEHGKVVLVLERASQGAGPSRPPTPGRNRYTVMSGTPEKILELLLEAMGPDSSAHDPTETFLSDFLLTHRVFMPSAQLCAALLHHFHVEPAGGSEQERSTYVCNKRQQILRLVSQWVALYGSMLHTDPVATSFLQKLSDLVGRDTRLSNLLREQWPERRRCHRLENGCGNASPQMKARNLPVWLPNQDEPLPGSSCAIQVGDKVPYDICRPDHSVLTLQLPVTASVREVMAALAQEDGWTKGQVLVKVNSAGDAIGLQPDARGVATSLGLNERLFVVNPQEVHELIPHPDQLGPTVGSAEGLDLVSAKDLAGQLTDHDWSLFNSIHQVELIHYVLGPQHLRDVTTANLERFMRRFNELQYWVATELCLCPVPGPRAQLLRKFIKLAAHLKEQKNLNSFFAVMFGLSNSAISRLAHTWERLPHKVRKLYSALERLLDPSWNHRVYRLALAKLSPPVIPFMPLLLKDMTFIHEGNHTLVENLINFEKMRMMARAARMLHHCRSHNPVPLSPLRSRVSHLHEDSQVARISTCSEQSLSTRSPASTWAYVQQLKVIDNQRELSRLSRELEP
Rap guanine nucleotide exchange factor 4 (Homo sapiens), sequence (Q8WZA2 whole entry, looked up): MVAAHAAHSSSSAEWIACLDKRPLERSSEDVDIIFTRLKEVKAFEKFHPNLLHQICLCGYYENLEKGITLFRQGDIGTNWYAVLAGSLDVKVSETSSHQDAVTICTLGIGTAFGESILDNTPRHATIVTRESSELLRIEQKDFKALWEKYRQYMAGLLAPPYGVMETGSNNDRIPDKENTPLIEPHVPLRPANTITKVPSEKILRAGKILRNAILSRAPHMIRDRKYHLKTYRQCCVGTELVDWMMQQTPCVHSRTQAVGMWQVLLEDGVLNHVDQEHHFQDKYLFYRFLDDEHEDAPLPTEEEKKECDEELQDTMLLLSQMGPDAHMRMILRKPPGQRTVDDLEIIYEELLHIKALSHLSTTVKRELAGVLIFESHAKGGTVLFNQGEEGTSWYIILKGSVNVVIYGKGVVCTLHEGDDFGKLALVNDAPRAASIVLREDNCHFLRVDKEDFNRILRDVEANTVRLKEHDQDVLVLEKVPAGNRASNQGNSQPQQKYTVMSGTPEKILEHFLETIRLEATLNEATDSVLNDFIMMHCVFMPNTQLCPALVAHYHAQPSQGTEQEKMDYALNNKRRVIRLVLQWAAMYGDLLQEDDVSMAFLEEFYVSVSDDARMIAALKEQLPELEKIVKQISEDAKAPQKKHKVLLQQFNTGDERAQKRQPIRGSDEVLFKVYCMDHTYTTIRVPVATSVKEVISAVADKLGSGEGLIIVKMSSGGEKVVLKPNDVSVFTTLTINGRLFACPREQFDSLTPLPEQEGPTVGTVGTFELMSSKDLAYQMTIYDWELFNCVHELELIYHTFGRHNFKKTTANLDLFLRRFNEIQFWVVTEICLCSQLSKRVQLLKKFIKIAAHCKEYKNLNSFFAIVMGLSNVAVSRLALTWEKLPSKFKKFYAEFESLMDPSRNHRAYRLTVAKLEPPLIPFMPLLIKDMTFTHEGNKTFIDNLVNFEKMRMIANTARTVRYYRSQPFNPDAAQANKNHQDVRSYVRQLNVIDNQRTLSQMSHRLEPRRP

SMILES	Potency [1]	Potency [2]	Potency [3]	Potency [4]	activation [2]	activity change, negative = inhibition [3]	activation [4]
CC(C)CCNC(=O)c1cnn2c(C(F)(F)F)cc(-c3ccco3)nc12	inactive	inactive	inactive	inactive			
Cc1c(C(=O)N2CCCC2)oc2ccc(Br)cc12	inactive	inactive	inactive	inactive			
O=C(O)CSc1nnc(COc2cccc3ccccc23)n1Cc1ccccc1	inactive	inactive	inactive	inactive			
Cn1c2ccccc2c2cc(/C=N/NC(=O)c3cc(O)cc(O)c3)ccc21	inactive	inactive	inactive	inactive			
CCc1cc(=O)oc2cc(C)cc(OCC(=O)N[C@@H](CSCc3ccccc3)C(=O)O)c12	inactive	inactive	inactive	inactive			
CC(C)CNC(=O)C1(C)CCCCCN1Cc1ccccc1-c1ccccc1 (stereo not given)	inactive	inactive	inactive	inactive			
O=C(O)c1cc(NN=C2c3ccccc3-c3ccccc32)ccc1Cl	inactive	inactive	inactive	inactive			
Cc1ccc2nc(-c3cccc(Br)c3)c(Cc3ccccn3)n2c1	inactive	inactive	inactive	inactive			
COc1cccc(N2CCN(CC(=O)NC(=O)NCc3ccco3)CC2)c1	inactive	inactive	inactive	inactive			
O=C1[C@H](Cc2ccccc2)NCC=CC[C@@H](c2ccc(Cl)cc2)N1Cc1ccc(Cl)cc1	inactive	inactive	inactive	inactive			
Cc1ccc(C(=O)NNC(=O)c2ccccc2O)cc1S(=O)(=O)N1CCCCC1	inactive	inactive	inactive	inactive			
O=C(COc1ccc(Cl)cc1Cl)c1ccc[nH]1	inactive				-1.61% [at 17.1 µM, percent relative to cAMP agonist control]	-17.9% [at 30.8 µM]	7.74% [at 30.8 µM]
CCN(CC)S(=O)(=O)c1ccc2[nH]c(=O)cc(C(=O)Nc3ccc(C)c(S(=O)(=O)N(CC)CC)c3)c2c1	inactive	inactive	inactive	inactive			
COc1ccc(/C=N/NC(=O)c2ccccc2O)cc1Cn1nnc2ccccc21	inactive	inactive	inactive	inactive			
O=C(CN1CCCC1)Nc1ccccc1Sc1ccc(Cl)cc1	inactive	inactive	inactive	inactive			
CCN1CC=C2C(C#N)=C(N)C(C#N)(C#N)C(CCc3ccccc3)C2C1 (stereo not given)	50.1 µM (active)	50.1 µM (active)	inactive	5.62 µM (active)			
O=C(O)c1cc(N/N=C/C=C/c2ccccc2)ccc1Cl	inactive	inactive	inactive	inactive			
CCOC(=O)c1c(CC(C)C)csc1NC(=O)COC(=O)c1ccc(O)cc1	inactive	inactive	inactive	inactive			
COc1ccccc1N1C(=O)C2C(C(=O)c3ccccc3)=NN(c3ccc(Br)cc3)C2C1=O (stereo not given)	inactive	inactive	inactive	inactive			
Cc1noc(C)c1COc1ccccc1C(=O)N(C)Cc1ccc(C(C)(C)C)cc1	inactive	inactive	inactive	inactive			
CCCc1[nH]c2ccc(C#N)cc2c1CCC	inactive	inactive	inactive	inactive			
Cc1ccc(O)c(CNc2ccc(S(=O)(=O)Nc3nccs3)cc2)c1	inactive				-10.4% [at 17.1 µM, percent relative to cAMP agonist control]	1.37% [at 30.8 µM]	19.2% [at 30.8 µM]
CC1=NN(c2nc(-c3ccccc3)cs2)C(=O)C1	inactive	inactive	inactive	inactive			
Cc1ccc(Nc2c([N+](=O)[O-])c(=O)oc3ccccc23)cc1C	inactive	inactive	inactive	inactive			
CC(C)=CCC[C@H](C)C[C@@H]1Cc2[nH][nH]c(=O)c2[C@H](c2ccc(F)cc2)O1	inactive	inactive	inactive	inactive			
CCCCn1c(=O)[nH]c(=O)c2c1nc(-c1ccccc1F)n2Cc1ccccc1OC	inactive	inactive	inactive	inactive			
CCOc1ccc(NC(=NCc2ccc3c(c2)OCO3)SC2CC(=O)N(c3ccc(C(=O)O)cc3)C2=O)cc1 (stereo not given)	inactive	inactive	inactive	inactive			
CCC(=C(c1ccc(OC)cc1)c1ccc(OC)cc1)c1cn(CC(O)CN(CCO)CCO)c2ccccc12 (stereo not given)	inactive	inactive	inactive	inactive			
COc1ccc(-c2ccc(C(=O)NCC3CC3)c3occc23)c(C)c1	inactive	inactive	inactive	inactive			
COc1ccc(NC(=O)c2cccnc2NCCc2ccccc2)cc1	inactive	inactive	inactive	inactive			
